Inconclusive results are not listed. Calls of active or inactive are those of the source. Unless noted, the call rests on the fitted dose curve; in most records, active means well fitted curve in the direction sought with a large enough effect in the repeat runs; inconclusive means weak or mixed curves; inactive means no such curve, though single readings can be large; an effect the other way counts as inactive or inconclusive.
Columns and labels:
[1] = qHTS RealTime-Glo MT Cell Viability Assay in HEK293 cells - 24 hour (AID 1224886); further: top concentration of the series differs between compounds; nearly all actives have a fitted effect of over 50% in size
Outline: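 HEK293 cells were seeded at 600 cells/well together with NanoLuc luciferase and cell-permeant prosubstrate, preincubated 5 h at 37 C/5% CO2, then given compound in DMSO by pintool. Luminescence from viable-cell prosubstrate reduction was read repeatedly over 40 h.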

[2] = qHTS RealTime-Glo MT Cell Viability Assay in HEK293 cells - 8 hour (AID 1224887); further: top concentration of the series differs between compounds; nearly all actives have a fitted effect of over 50% in size
Outline: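 Real-time viability in HEK293: signal arises when living cells convert a prosubstrate for NanoLuc in the medium, so luminescence tracks viable cell number. Compound (23 nL, DMSO) added 5 h post-seeding; kinetic reads at 0–40 h, 37 C.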

[3] = A CellTox Green Cytotoxicity Assay to monitor cytotoxicity in HEK293 cells - 16 hour (AID 1224888); further: nearly all actives have a fitted effect of over 35% in size
Outline: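 Cells (HEK293, 600/well) and dye reagent are dispensed together. After 5 h at 37 C, 23 nL compound is pinned in. Plates stay at 37 C for 40 h with fluorescence read at 0h, 8h, 16h, 24h, 32h and 40h.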

[4] = qHTS RealTime-Glo MT Cell Viability Assay in HepG2 cells - 0 hour (AID 1224889); further: nearly all actives have a fitted effect of over 50% in size
Outline: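 HepG2 cells were seeded at 600 cells/well together with NanoLuc luciferase and a cell-permeant prosubstrate, preincubated 5 h at 37 C/5% CO2, then pin-dosed with compounds in DMSO. Nonlytic luminescence from viable cells was read at each time point.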

[5] = A CellTox Green Cytotoxicity Assay to monitor cytotoxicity in HepG2 cells - 8 hour (AID 1224890); further: nearly all actives have a fitted effect of over 45% in size
Outline: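 Cells and non-lytic dye reagent are dispensed together (600 HepG2 cells/well) and incubated 5 h before DMSO compound transfer. Kinetic fluorescence is then recorded in the same wells during 40 h at 37 C.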

[6] = qHTS assay to identify small molecule antagonists of the estrogen receptor alpha (ER-alpha) signaling pathway using the BG1 cell line in the presence of 0.1 nM 17-beta-estradiol - cell viability counter screen (AID 1259241); further: nearly all actives have a fitted effect of over 40% in size
Outline: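 In this screen, hormone-deprived VM7Luc4E2 cells were seeded at 4,000 per well, dosed with compound and 0.1 nM estradiol final, and incubated 22 hr at 37C and 5% CO2; fluorogenic live-cell protease signal reported viability.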

[7] = qHTS assay to identify small molecule antagonists of the androgen receptor (AR) signaling pathway using the MDA cell line in the presence of 0.5 nM R1881 - cell viability counter screen (AID 1259242); further: nearly all actives have a fitted effect of over 45% in size
Outline: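 Steps: plate MDA-kb2 cells, rest 5 hr at 37C without CO2; pin in compounds in DMSO; add R1881 to 0.5 nM final; incubate 16 hr; add CellTiter-Fluor, 30 min; read fluorescence.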

[8] = molecular target: Estrogen receptor (Homo sapiens) (UniProt P03372); assay: qHTS assay to identify small molecule antagonists of the estrogen receptor alpha (ER-alpha) signaling pathway using the BG1 cell line in the presence of 0.1 nM 17-beta-estradiol (AID 1259244); further: nearly all actives have a fitted effect of over 50% in size
Outline: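 Antagonist mode: compounds in DMSO are pinned onto VM7Luc4E2 reporter cells, 0.1 nM final 17beta-estradiol is added, and after 22 h at 37C luciferase luminescence is measured with ONE-Glo.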

[9] = qHTS assay to identify small molecule HDAC inhibitors - cell viability counter screen (AID 1259365)
Outline: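 Measured quantity is CellTiter-Glo luminescence from wild-type HCT-116 cells after compound incubation of 2hr at 37C, 5% CO2; reagent developed 30min at room temperature.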

[10] = qHTS assay to identify small molecule agonists of the sonic hedgehog signaling (Shh) pathway - cell viability counter screen (AID 1259366); further: nearly all actives have a fitted effect of over 50% in size
Outline: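 In quantitative high-throughput format, 3T3 Gli1-Luc cells were exposed to compounds for 24hr and multiplexed for viability using CellTiter-Fluor, incubated 1hr at 37C before the fluorescence read.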

[11] = qHTS assay to identify small molecule antagonists of the sonic hedgehog signaling (Shh) pathway - cell viability counter screen (AID 1259367); further: nearly all actives have a fitted effect of over 55% in size
Outline: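 Conditioned medium drove Shh signaling in 3T3 Gli1-Luc cells exposed to compounds at 37C and 5% CO2. Viability was determined from CellTiter-Fluor fluorescence, with reagent incubated 1 hr after 23 hr of treatment.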

[12] = qHTS assay to identify small molecule agonists of the sonic hedgehog signaling (Shh) pathway (AID 1259368; calls by dose curve;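 further: NIH/3T3-derived 3T3Gli1-Luc cells carrying a stable Gli1-driven firefly luciferase reporter; series mostly up to about 92 µM; nearly all actives have a fitted effect of over 15% in size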)
Outline: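 Cells of a mouse NIH/3T3 clone stably expressing luciferase under the Gli1 transcriptional response element are exposed to test chemicals for 24 hr at 37 C. Pathway activation is detected as a rise in luminescence.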

[13] = qHTS assay to identify small molecule antagonists of the sonic hedgehog signaling (Shh) pathway (AID 1259369; calls by dose curve; further: nearly all actives have a fitted effect of over 45% in size)
Outline: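 Cells are plated and held 4hr at 37 C, compounds (DMSO) are pinned in, conditioned medium is added to stimulate the pathway, and after 24hr luciferase reagent is added for 30min before luminescence is read.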

[14] = molecular target: Estrogen receptor beta (Homo sapiens) (UniProt Q92731); assay: qHTS assay to identify small molecule agonists of the estrogen receptor beta (ER-beta) signaling pathway (AID 1259377; active means well fitted activation curve with a large enough effect in the signal ratio in the repeat runs, not every such curve was filed as active; the % refers to the signal ratio)
Outline: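 Reporter cells (HEK293T, ER-beta-UAS-bla) receive compounds or DMSO after a 6 hr pre-incubation. They then incubate 16 hr at 37C/5% CO2, and fluorescence from LiveBLAzer B/G substrate is measured after 2 hours at room temperature.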

[15] = qHTS assay to identify small molecule agonists of the androgen receptor (AR) signaling pathway in the presence of an antagonist - cell viability counter screen (AID 1259379);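 further: MDA-kb2 human breast cancer cells carrying an MMTV luciferase reporter; series mostly up to about 92 µM; nearly all actives have a fitted effect of over 25% in size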
Outline: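 Cytotoxicity is assessed by CellTiter-Fluor in MDA-kb2 cells carrying an MMTV-driven luciferase reporter. Cells receive 3.0uM nilutamide plus compounds at 15 concentrations and incubate 16 hr at 37C without CO2 before fluorescence reading.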

[16] = qHTS assay to identify small molecule agonists of the estrogen receptor beta (ER-beta) signaling pathway - cell viability counter screen (AID 1259380); further: nearly all actives have a fitted effect of over 30% in size
Outline: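 Cytotoxicity is measured in parallel with the reporter screen: after 16 hr compound exposure at 37C and a 2 hr LiveBLAzer step, CellTiter-Glo is added to the same ER-beta-UAS-bla HEK293T wells and luminescence read after 30 min.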

[17] = qHTS assay to identify small molecule HDAC inhibitors (AID 1259364);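 further: wild-type HCT-116 cells with endogenous class I/II HDAC activity; top concentration of the series differs between compounds; nearly all actives have a fitted effect of over 45% in size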
Outline: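 Cells (HCT-116, wild type) are seeded at 1,500 per well, incubated overnight, treated with compound in DMSO for 2 hr, then developed with HDAC-Glo I/II reagent for 30 min at room temperature.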

[18] = molecular target: Estrogen receptor beta (Homo sapiens) (UniProt Q92731); assay: qHTS assay to identify small molecule antagonists of the estrogen receptor beta (ER-beta) signaling pathway (AID 1259378; active means well fitted inhibition curve with a large enough effect in the signal ratio in the repeat runs, not every such curve was filed as active; the % refers to the signal ratio)
Outline: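 ER-beta-UAS-bla HEK293T (GripTite) cells in 2% charcoal-stripped FBS medium were preincubated 6 hr at 37C, dosed with compound, then stimulated with 1 nM E2 (final) for 16 hr; beta-lactamase reporter read by B/G FRET fluorescence after 2 hr substrate loading.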

[19] = qHTS assay to identify small molecule phospholipidosis (PLD) inducers (AID 1259344; active means well fitted curve in the direction sought with a large enough effect; an effect the other way counts as inactive or inconclusive)
Outline: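 After 4 h attachment on collagen I, HepG2 cells were dosed with compound alongside LipidTOX Red, kept 24 h at 37 C, fixed, and imaged for lamellar phospholipid pits.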
On the % scale 0 is the no-effect control and ±100 the full control effect.

Chain of Estrogen receptor beta (Homo sapiens) (Q92731 whole entry, looked up): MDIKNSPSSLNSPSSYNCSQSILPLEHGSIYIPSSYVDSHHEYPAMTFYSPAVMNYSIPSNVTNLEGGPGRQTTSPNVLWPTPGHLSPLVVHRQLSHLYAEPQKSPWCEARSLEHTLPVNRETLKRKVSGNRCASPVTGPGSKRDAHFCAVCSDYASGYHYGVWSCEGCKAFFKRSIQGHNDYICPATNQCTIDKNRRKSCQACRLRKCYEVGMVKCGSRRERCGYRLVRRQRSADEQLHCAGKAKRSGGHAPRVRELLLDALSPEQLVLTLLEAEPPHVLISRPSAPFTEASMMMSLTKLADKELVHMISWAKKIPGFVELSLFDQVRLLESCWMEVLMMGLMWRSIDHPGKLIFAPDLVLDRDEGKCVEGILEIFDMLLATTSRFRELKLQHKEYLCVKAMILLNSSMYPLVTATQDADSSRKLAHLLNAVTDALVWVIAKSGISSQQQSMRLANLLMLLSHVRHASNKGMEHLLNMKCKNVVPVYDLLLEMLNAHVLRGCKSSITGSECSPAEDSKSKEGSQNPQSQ
Chain of Estrogen receptor (Homo sapiens) (P03372 whole entry, looked up): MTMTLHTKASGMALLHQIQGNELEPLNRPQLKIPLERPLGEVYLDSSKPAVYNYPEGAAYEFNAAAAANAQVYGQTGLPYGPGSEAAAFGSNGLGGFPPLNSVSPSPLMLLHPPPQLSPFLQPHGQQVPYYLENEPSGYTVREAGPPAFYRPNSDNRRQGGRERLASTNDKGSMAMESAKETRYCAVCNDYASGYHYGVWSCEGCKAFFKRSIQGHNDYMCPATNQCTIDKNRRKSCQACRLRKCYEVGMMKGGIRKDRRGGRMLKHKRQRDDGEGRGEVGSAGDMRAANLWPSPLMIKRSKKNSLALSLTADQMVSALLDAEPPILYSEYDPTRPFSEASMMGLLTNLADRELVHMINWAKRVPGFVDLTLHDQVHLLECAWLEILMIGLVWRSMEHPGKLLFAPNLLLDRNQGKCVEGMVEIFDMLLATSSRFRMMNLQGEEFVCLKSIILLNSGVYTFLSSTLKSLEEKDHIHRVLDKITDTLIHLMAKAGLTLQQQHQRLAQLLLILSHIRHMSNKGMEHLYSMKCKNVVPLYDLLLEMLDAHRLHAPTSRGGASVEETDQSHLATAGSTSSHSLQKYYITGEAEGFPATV

CC(=O)CCc1ccc(OC(C)=O)cc1
inactive: Potency [1] | Potency [2] | Potency [3] | Potency [4] | Potency [5] | outcome [6] | outcome [7] | outcome [8] | outcome [9] | outcome [10] | outcome [11] | outcome [12] | Potency [13] | Potency [14] | outcome [15] | outcome [16]

O=C1c2ccccc2C(=O)c2cc(Cl)ccc21
inactive: activity change, negative = cytotoxicity [1] 2.92% [at 6.97 µM] | activity change, negative = cytotoxicity [2] 6.4% [at 6.97 µM] | activity change [3] -0.237% [at 6.97 µM, active compounds read high] | activity change, negative = cytotoxicity [4] 1.38% [at 6.97 µM] | cytotoxicity increase [5] -0.731% [at 6.97 µM] | activity change, negative = cytotoxicity [6] 1.79% [at 8.39 µM] | viability change, negative = cytotoxic [7] 2.58% [at 8.39 µM] | activity change, negative = inhibition [8] 6.71% [at 8.39 µM] | activity change, negative = inhibition [17] -13.5% [at 8.39 µM] | viability change, negative = cytotoxic [10] 3.28% [at 8.39 µM] | activity change [12] 1.3% [at 8.39 µM] | activity change, negative = inhibition [13] 20.2% [at 8.39 µM] | activity change, negative = cytotoxicity [15] 0.449% [at 8.39 µM] | activity change, negative = cytotoxicity [16] 1.14% [at 8.39 µM]

CCc1occc(=O)c1O
inactive: Potency [1] | Potency [2] | Potency [3] | Potency [4] | Potency [5] | outcome [6] | outcome [7] | outcome [8] | Potency [17] | outcome [10] | outcome [11] | outcome [12] | Potency [13] | outcome [15] | outcome [16]

CC(=O)C(C)O (stereo not given)
inactive: Potency [1] | Potency [2] | Potency [3] | Potency [4] | Potency [5] | outcome [6] | outcome [7] | outcome [9] | outcome [10] | outcome [11] | outcome [12] | Potency [13] | Potency [18] | outcome [15] | outcome [16]

CN(C)CCCO[C@@H]1[C@H]2OC(C)(C)O[C@H]2O[C@@H]1C(O)CO (stereo not given in full)
inactive: Potency [1] | Potency [2] | Potency [3] | Potency [4] | Potency [5] | outcome [6] | outcome [8] | outcome [19] | Potency [17] | outcome [10] | outcome [11] | outcome [12] | Potency [13] | outcome [15] | outcome [16]

CC(O)COC(C)(C)C (stereo not given)
inactive: Potency [1] | Potency [2] | Potency [3] | Potency [4] | Potency [5] | outcome [6] | outcome [7] | Potency [17] | outcome [10] | outcome [11] | outcome [12] | Potency [13] | outcome [15] | outcome [16]

CC(CO)(CO)CO
inactive: Potency [1] | Potency [2] | Potency [3] | Potency [4] | Potency [5] | outcome [6] | outcome [8] | Potency [17] | outcome [9] | outcome [10] | outcome [11] | outcome [12] | Potency [13] | Potency [14] | Potency [18] | outcome [15]

C=C(C)[C@@H]1CC=C(C)CC1
inactive: Potency [1] | Potency [2] | Potency [3] | Potency [4] | Potency [5] | outcome [6] | outcome [8] | Potency [17] | outcome [9] | outcome [10] | outcome [11] | outcome [12] | Potency [13] | outcome [15] | outcome [16]
